Ins promoter up = MIN6 insulin promoter up-regulation; MIN6 insulin promoter-GFP reporter, high-content imaging; active compounds read high; z-score at 5 µM; hit rate 0.3% among 190,000; AID 1625;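 active means z-score above 3 at 5 µM with at least 500 cells counted in the well; inconclusive means wells under 500 cells, flagged as cytotoxic or low count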
INS promoter inh = TRM-6 insulin promoter activity inhibition | inhibition, % at 2 µM | hit rate 0.9% among 130,000 | TRM-6 cells (human fetal islet line), insulin promoter-eGFP reporter, imaging; reporter expression induced with tamoxifen;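 active means inhibition above the mean plus 3 SD, with well images judged a real hit on visual review, cut at about 60% in these data, passing the limit was not always enough; inconclusive means inhibition over the cutoff but images rejected on review; inactive means inhibition not above the cutoff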
Autophagy HCS = modulators of autophagy. MEF GFP-LC3 puncta imaging; test concentration mostly 10 µM. calls only at 10 µM (by protocol). hit rate 0.98% among 190,000. AID 463193;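 active means percentage of spot-positive cells more than 3 SD above its plate mean, without a fluorescence outlier flag or 80% toxicity; inconclusive means no clear call, values can overlap the other calls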
Efa HMGR inh = inhibitors of class II HMG-CoA reductase from Enterococcus faecalis. purified E. faecalis HMGR, NADPH absorbance 340 nm kinetic. inhibition, % at 10 µM. hit rate 0.41% among 190,000;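 active means inhibition above a set limit, the median over all tested compounds plus 3 SD, cut at about 9.5% in these data; inconclusive means no clear call, values can overlap the other calls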;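 further: enzyme runs in reverse so mevalonate oxidation gives rising NADPH absorbance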
Hits are given with their value; - = inactive; ? = inconclusive; . = no result shown; + = active, no number. Only some compounds are listed: those with a hit (about 1.9% of all), similar ones and a draw of the others.

SMILES | Ins promoter up | INS promoter inh | Autophagy HCS | Efa HMGR inh
O=C(O)Cn1cc(/C=C2/NC(=O)N(c3ccc(Cl)cc3)C2=O)c2ccccc21 | - | - | - | -
CCC(CO)[n+]1c(C)cc(/C=C2\Sc3ccccc3N2Cc2ccccc2)cc1C (configuration not stated) | ? | . | + | -
Cc1ccccc1OCc1nc(-c2ccc(NC(=O)c3ccco3)cc2)no1 | - | - | - | -
Cc1cc2nc(N)sc2cc1[N+](=O)[O-] | - | - | - | -
COc1ccc(N2C(=O)CC(N3CCN(S(=O)(=O)c4ccc(Cl)cc4)CC3)C2=O)cc1 (configuration not stated) | - | - | - | 9.6
CC1=Nc2ccccc2/C1=C/c1sc(=S)n(-c2cccc(C(=O)O)c2)c1O | 3.2 | . | - | -
CC(=O)C1=C(Nc2ccccc2)CC(C)(O)C(C(C)=O)C1c1ccccc1 (configuration not stated) | - | . | . | .
O=C(OCC(=O)N1CCCc2ccccc21)c1ccc(Cl)nc1 | - | 80 | - | -
Cn1c(=O)c(C(=O)CSc2ccccc2)c(N)n(Cc2ccccc2)c1=O | - | . | - | 14
Cc1cnc(C)c(N2CCC(C(=O)NCc3cccs3)CC2)n1 | . | - | - | -
O=C(Cn1nnc2c(cnn2-c2ccc(F)cc2)c1=O)Nc1ccccc1C(F)(F)F | - | . | - | -
COc1cc(NC(=O)c2cccc(Cl)c2)ccc1NC(=O)c1cccs1 | . | - | + | -
CCC(=O)Nc1cccc(C(=O)/C=C/c2cc(Br)ccc2OC)c1 | - | 94.3 | - | -
CCCN1C(=O)/C(=C/c2c(NCCCOCC)nc3c(C)cccn3c2=O)SC1=S | 5.71 | - | + | -
CCOC(=O)c1c2ccc(OCC(=O)N/N=C/c3ccccc3C(F)(F)F)cc2n2ccccc12 | - | - | - | -
COc1ccc(C2CC(=O)C3=C(C2)NC(C)=C(C#N)C3c2ccc(N(C)C)cc2)cc1 (configuration not stated) | . | . | + | -
Cc1ccc(Cn2nnc3c(=O)n(CC(=O)NCc4ccccc4)cnc32)cc1 | - | - | - | -
CCOC(=O)/C(=N\Nc1ccc(C(C)=O)cc1)c1csc(Nc2ccccc2)n1 | - | - | + | -
NC(=O)C1(c2ccccc2)CCOCC1 | - | - | + | -
O=C(O)COCC(=O)N1CCCN(c2nc3ccc(Cl)cc3s2)CC1 | - | . | . | .
COC(=O)C1C(O)=C(C=NC2CCCCC2)C(=O)CC1(C)C (configuration not stated) | - | - | - | -
COc1ccc(CONS(=O)(=O)c2ccc(NC(C)=O)cc2)cc1Cl | . | - | - | -
CCOC(=O)c1ccc(NC(=O)Nc2ccc3c4c(cccc24)C(=O)N3CC)cc1 | - | - | + | -
O=C(CN1CCN(c2ccccc2)CC1)Nc1ccccc1C(F)(F)F | - | 87.9 | - | -
CCC1(c2ccccc2)NC(=O)N(Cc2ccc(C(=O)OC)cc2)C1=O (configuration not stated) | - | . | - | -
SMILES | Ins promoter up | INS promoter inh | Autophagy HCS | Efa HMGR inh
CCCCC(CC)CNC(=O)Cn1c(=S)[nH]c2ncccc2c1=O (configuration not stated) | - | - | - | -
COC(C[C@H]1O[C@H]1[C@H](O)COCc1ccccc1)OC | - | . | . | .
CC(Sc1nnc(-c2ccc(O)cc2)o1)C(=O)Nc1cccc2ccccc12 (configuration not stated) | - | 77 | - | -
CC(=O)Nc1ccc(NC(=O)/C=C/c2cccc(C(F)(F)F)c2)cc1 | - | - | - | -
Cc1ccccc1OCCC(=O)OCC(=O)Nc1cc(S(=O)(=O)N2CCOCC2)ccc1Cl | - | - | - | 13
COc1ccc(C2C(C(C)=O)=C(Nc3ccccc3)CC(C)(O)C2C(C)=O)cc1OC (configuration not stated) | - | - | - | 13.6
CCN(CC)C(=O)c1cccc2c1-c1ccccc1C2=O | - | . | . | .
COc1ccccc1S(=O)(=O)Cc1ccc(C(=O)NCCN2CCCCCC2)o1 | - | - | - | 10.1
CCCCCNC(=O)C(C#N)c1nc2ccccc2nc1N1CCCC1 (configuration not stated) | - | - | + | -
Clc1ccc(/C=N/c2c(-c3ccc(Cl)cc3)nc3n2CCS3)cc1 | - | - | + | .
COCc1cc(C)nc(Oc2ccccc2)c1C#N | - | . | - | -
COc1ccc2nc(-n3c(C)ccc3C)sc2c1 | - | - | - | -
CC(C)(C)NC(=O)C(OC(=O)c1cccs1)c1ccc(C#N)cc1 (configuration not stated) | . | - | - | -
CC(C)=CCCC1(C)C=Cc2c(c(C)cc3c2[nH]c2cc(O)ccc23)O1 (configuration not stated) | - | . | . | .
S=C(NCCN1CCOCC1)N/N=C/c1c2ccccc2cc2ccccc12 | - | - | + | -
COCCNc1c2c(nc3c(-c4ccccc4)c(C)nn13)CCCC2 | . | - | - | -
Cc1ccc(-c2csc3ncnc(NCCN4CCOCC4)c23)cc1 | - | - | - | -
CC(NC(=O)Cn1nnc(-c2ccncc2)n1)c1ccccc1 (configuration not stated) | . | - | - | -

Screens: PubChem BioAssay, several laboratories
